Experimental findings from PubChem BioAssay AID588346 (National Center for Advancing Translational Sciences (NCATS), 2011) are described below.

Results filed as inconclusive are left out. Where a call stands in place of a potency, no number is given. Active and inactive are the calls of the source. Calls follow the shape of the dose curve; as a rule, active = well fitted curve in the direction sought with a large enough effect; inconclusive = small, poorly fitted or top-dose-only effect, or another doubt; inactive = no such curve, though single readings can be large or run the other way.

This experiment in a line: qHTS Assay for Inhibitors of Histone Lysine Methyltransferase G9a: Hit Confirmation in b-rIgG Counterscreen. The settings on record: AlphaScreen b-rIgG bead counterscreen, signal interference; series mostly up to 55.7 µM. From the text: Methylated lysines, on the N-terminal tails of histone proteins serve as epigenetic markers to recruit factors that can then modify local chromatin structure to lead to functional consequences. G9a and other members of the SUV39 family of the SET domain-containing superfamily of histone lysine methyltransferases (HMT) have been identified to specifically methylate Lys9 of histone H3 (H3K9). G9a catalyzes the mono- and di-methylation of H3K9 in mammalian euchromatic regions, where the resulting H3K9me2 is indicative of transcriptional repression. […] The inhibition of G9a will result in transcriptional activation and work synergistically with DNA methyltransferase and histone deacetylase inhibitors, to kill cancer cells. This qHTS assay for identification of G9a inhibitors is a chemiluminescence based AlphaScreen (PerkinElmer). Methylation of biotinylated-histone peptide is measured through specific antibody-based detection, in conjunction with streptavidin-coated donor and anti-IgG antibody-coated acceptor beads. The method is particularly well suited for detection of inhibitors acting by the desired histone peptide competitive mechanism and is applicable to testing other HMTs. Although AlphaScreen has significant advantages with its utility in a variety of epigenetic target assays, the primary screening data provided in this deposition should be used with caution due to the prevalence of screening artifacts. Because an AlphaScreen counterscreen is highly recommended to be run against any putative actives to eliminate non specific artifacts, this assay was used as a counterscreen. Quinn et al. A chemiluminescence-based method for identification of histone lysine methyltransferase inhibitors. Mol Biosyst 6(5): 782-8. 2010. PMID: 20567762 [2] Baell,Holloway. New substructure filters for removal of pan assay interference compounds (PAINS) from screening libraries and for their exclusion in bioassays. J Med Chem. 53(7):2719-40. 2010. PMID: 20131845 NIH Chemical Genomics Center [NCGC] NIH Molecular Libraries Probe Production Network [MLPCN] MLPCN Grant: MH084681-02 Assay Submitter (PI): Structural Genomic Consortium - Toronto, Peter Brown
Biotinylated rabbit-IgG (b-rIgG) (Santa Cruz Biotechnology, Inc., Santa Cruz, CA) was added to 1,536-well plates in a 3 uL dispense. Compounds were added in a 23 nL pin-transfer step, and plates were incubated at room temperature for 15 min. Streptavidin-coated donor and anti-rIgG acceptor AlphaScreen beads were added (1 uL) for final concentrations of 20 ug/mL each bead and 1 nM b-rIgG, and plates read on the Envision after a 15 min incubation at room temperature in the dark.
As to `COc1ccc2c(C)cc(SCC(=O)N(C)C3CCS(=O)(=O)C3)nc2c1` (stereo not given), the Potency result was “inactive”.

With `NC(=O)c1cc[n+](CC2=C(C(=O)O)N3C(=O)[C@@H](NC(=O)[C@@H](c4ccccc4)S(=O)(=O)[O-])[C@H]3SC2)cc1`, the Potency entry was “inactive”.

`COCCNC(=S)N/N=C(\C)c1ccccc1O`: the Potency entry is “inactive”.

In the case of `COc1ccc(NC(=O)CSc2nc3c(oc4ccccc43)c(=O)n2Cc2ccco2)cc1Cl`, the Potency result is “inactive”.

As for `C[n+]1cc2c3c(ccc2c2ccc4cc5c(cc4c21)OCO5)OCO3`, the Potency entry is “inactive”.

On to `CN(c1ccccc1)S(=O)(=O)c1nnc(NC(=O)c2ccccc2)s1`, for which the Potency entry is “inactive”.

As for `O=C(CSc1cccc2cccnc12)N1CCCC1`, the Potency result is “inactive”.

As to `CNc1nc(N2CCCN(C)CC2)nc2cc(OC)c(OC)cc12`, the Potency result is “inactive”.

Consider `O=C(NN1C(=O)c2ccccc2NC1c1ccc([N+](=O)[O-])o1)c1ccc([N+](=O)[O-])cc1` (stereo not given), for which the Potency entry is “inactive”.

In the case of `COc1cc2nc(N3CCN(C(=O)C4COc5ccccc5O4)CC3)nc(N)c2cc1OC` (stereo not given), the Potency entry was “inactive”.

With `Oc1c(N=Nc2ccccn2)ccc2ccccc12`, the Potency is 11.2 µM (active).

On to `COc1ccc(C(=O)/C=C/Sc2nc3ccccc3o2)cc1`, for which the Potency result was “inactive”.

As to `CNC(=O)Oc1ccc2c(c1)[C@]1(C)CCN(C)[C@@H]1N2C`, the Potency entry is “inactive”.

With `CC(C)C(=O)NC(c1ccc(N(C)C)cc1)c1ccc2cccnc2c1O` (stereo not given), the Potency entry is “inactive”.

For the molecule `COc1nc(Nc2nc3ccccc3c(=O)[nH]2)nc2ccc(C)cc12`, the Potency result was “inactive”.

Turning to `Oc1ccc(Br)cc1C=Nc1ccc2c3c(cccc13)CC2`, the Potency result is “inactive”.

`CC1=NN(c2nc3ccccc3[nH]2)C(=O)C1Cc1ccccc1` (stereo not given): the Potency entry is “inactive”.

Regarding `Ic1ccc(N2CCN(Cc3c[nH]c4ncccc34)CC2)cc1`, the Potency result is “inactive”.

On to `CCCCOC(=O)Cn1c2ccc(OC)cc2c2nc3ccccc3nc21`, for which the Potency result is “inactive”.

As for `Nc1nc2ccc(Cl)cc2c2nc(-c3ccco3)nn12`, the Potency entry is “inactive”.

Regarding `CSc1nsc(/C=C/Nc2cccc(Cl)c2)c1C#N`, the Potency entry is “inactive”.

Regarding `COc1ccccc1N1CCN(CCN2C(=O)CC3(CCCC3)CC2=O)CC1`, the Potency entry was “inactive”.

Regarding `O=c1c2ccccc2nc(COc2ccccc2)n1/N=C/c1c[nH]c2ccccc12`, the Potency result is “inactive”.

As for `O=C(N/N=C/c1ccccn1)c1cc(-c2ccc(Cl)cc2)nc2ccccc12`, the Potency result was “inactive”.

For `O=C1C=C(Nc2ccc(Cl)cc2)C(=O)N1c1ccc(Cl)cc1`, the Potency entry is “inactive”.

For `O=C1CN(c2nc(-c3ccccc3)c3cc(Cl)ccc3n2)c2ccccc2N1`, the Potency result is “inactive”.

Take `CCOn1c(=O)c[n+]([O-])c2ccccc21`: the Potency result was “inactive”.

`N=c1n(CC(=O)c2ccc([N+](=O)[O-])cc2)c2ccccc2n1Cc1ccccc1Cl`: the Potency entry is “inactive”.

Take `Cc1ccc(/C=[N+](\[O-])c2ccc(N(C)C)cc2)c2nsnc12`: the Potency entry is “inactive”.

On to `Cc1ccc(C(C)C)c(OCc2ccc(C(=O)N/N=C/c3cccc(O)c3O)cc2)c1`, for which the Potency result was “inactive”.

For the molecule `CCCC(=O)N1CCN(c2ccc(NC(=O)c3ccc([N+](=O)[O-])o3)cc2Cl)CC1`, the Potency result is “inactive”.

As for `NC(=S)N/N=C/c1ncc(C(F)(F)F)cc1Cl`, the Potency entry is “inactive”.

As for `CC(C)N(CCC(=O)c1ccc2ccccc2c1)Cc1ccccc1`, the Potency entry was “inactive”.

Take `O=C(CSc1cccc[n+]1[O-])c1ccccc1Br`: the Potency entry is “inactive”.

Take `COc1ccc(NC(=O)c2ccc(-c3ccc(-c4noc(C)n4)cc3C)cc2)cc1N1CCN(C)CC1`: the Potency was 28.2 µM (active).

`C/C=C/c1ccc(OCC(=O)OCC(=O)NC2CC2)c(OC)c1`: the Potency entry was “inactive”.

Take `CCc1nnc(NC(=O)c2cccc(C(=O)Nc3nnc(CC)s3)n2)s1`: the Potency entry is “inactive”.

Regarding `COc1cccc(N2CCN(S(=O)(=O)c3ccc(-n4cnnn4)cc3)CC2)c1`, the Potency entry is “inactive”.

On to `COc1cc2c(cc1C(F)(F)F)N(C(=O)Nc1cc(F)cc(-c3cccnc3)c1)CC2`, for which the Potency entry is “inactive”.

Turning to `CCN1CCc2nc(N)oc2CC1`, the Potency entry is “inactive”.
